The campaign covered roughly 350,000 compounds. About 1,100 (0.31%) were called active. This is one part of a sample in which actives are shown more often than they occur. No stated cut-off is given here; in the data, active means activation above about 50%; inactive means the rest.

The target of the test is Endoribonuclease toxin MazF (Escherichia coli (strain K12)) (UniProt P0AE70). The test can be described thus: activators of E. coli MazEF toxin-antitoxin RNase, primary screen, biochemical, fluorescence, uHTS (AID 504720). The settings on record: FAM/BHQ RNA-DNA oligo cleavage fluorescence, 5 h, at 20 µM, hits give high values.
Chain of Endoribonuclease toxin MazF (Escherichia coli (strain K12)) (P0AE70 whole entry, looked up): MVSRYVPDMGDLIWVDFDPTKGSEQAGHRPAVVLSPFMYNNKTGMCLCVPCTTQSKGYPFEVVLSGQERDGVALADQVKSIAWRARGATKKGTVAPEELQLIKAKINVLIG
For the molecule `O=S(=O)(c1cnccc1N1CCN(/N=C/c2ccc(Br)cc2)CC1)N1CCCCC1`, the activation was -7.86% (inactive).

As to `O=c1cc(CN2CCN(c3cccc(Cl)c3)CC2)c2cc3c(cc2o1)CCCC3`, the activation is -4.83% (inactive). Then `CN=C(c1ccccc1)c1c(C)cccc1C`, with 0.32% (inactive); and `O=C(COC(=O)Cn1[nH]c(=O)c2ccccc2c1=O)Nc1ncc(Cl)cc1Cl`, with -9.39% (inactive); and `COCCn1c(=NC(=O)c2ccccc2[N+](=O)[O-])sc2cc(S(C)(=O)=O)ccc21`, with 15.4% (inactive).

With `CCOC(=O)C1CCN(C(=O)c2oc3ccc(S(=O)(=O)N4CCCCCC4)cc3c2C)CC1`, the activation is -5.11% (inactive). Then `O=C(NCCOc1ccccc1)N1[C@H]2CC[C@@H]1C=C(c1ccc(F)cc1OCc1ccccc1)C2`, with -1.59% (inactive); and `Nc1c(C(=O)c2cccs2)sc2nsc(SCCN3CCCCC3)c12`, with 790% (active); and `CC(=O)N1C(=O)/C(=C2\SC(=S)N(NC(=O)c3ccc(O)cc3)C2=O)c2ccccc21`, with 4.76% (inactive).

As to `CN(CCNC(=O)c1cc2c(-c3ccccc3F)nn(C)c2s1)C1CCCCC1`, the activation was 18.1% (inactive). Then `COCCNC(=S)N1CCN(C)CC1`, with -2.39% (inactive). Then `Cc1cc(NC(=O)CSc2nc(C(C)C)nc3sc4c(c23)CCC(C)C4)no1` (stereo unspecified), with 2.72% (inactive). Then `NC1=NC(=O)C(Cc2cccc(Cl)c2Cl)S1` (stereo unspecified), with -10% (inactive); and `Cc1nc(Nc2ccc3c(c2)OCCO3)c2nnn(Cc3ccccc3Cl)c2n1`, with -3.74% (inactive).

As for `CCN(CC)S(=O)(=O)c1cc([N+](=O)[O-])ccc1NNC(=O)Nc1ccccc1`, the activation was 3.61% (inactive). Then `CN(C)c1ccc(C2N(C)C(=O)c3ccccc3N2C)cc1` (stereo unspecified), with -0.422% (inactive).

On to `CC(=O)c1sc(NC(=O)c2cccc3ccccc23)nc1C`, for which the activation is 63.5% (active). Then `O=C(CSc1ccc(Cl)cc1)NC1CC1`, with 8.89% (inactive); and `O=C(COC(=O)c1cccc(Cl)c1)NC(=O)NCc1ccccc1`, with -3.25% (inactive). Then `O=C(NCCCNC(=O)NC1CCCCC1)NC1CCCCC1`, with 6.46% (inactive); and `CC(C)CCNC(=O)c1ccc2c(Cl)c3c(nc2c1)CCC3`, with 0.61% (inactive); and `CCc1ccc2nc(Nc3ncc(C(C)=O)c(C)n3)nc(C)c2c1`, with -3.52% (inactive). Then `Cc1ccccc1CSc1nnc(-c2cccnc2)n1N`, with -17.4% (inactive).

In the case of `CC(C)(C)[C@H]1C=C(C(=O)NCc2ccccc2)O[C@@H](OCc2ccc(CO)cc2)C1`, the activation was 3.75% (inactive).

With `Cc1scc(C(=O)NNC(=S)NCC(C)C)c1C`, the activation is 5.32% (inactive). Then `COc1ccc(N=Nc2c(-c3ccc(OC)cc3)[nH]oc2=O)cc1`, with 61.5% (active); and `Cc1nn2c3cc(N4CCOCC4)ccc3nc2c2ccccc12`, with 31.7% (inactive); and `COc1ccc(C(C(=O)NC2CCCCC2)N(C(=O)c2snc(C(N)=O)c2N)c2ccccc2OC)cc1` (stereo unspecified), with 6.68% (inactive). Then `CCC(=O)Nc1cccc(NC(=O)c2cccnc2)c1`, with 335% (active); and `Cc1cccc(N2C(=O)C3C(c4ccccc4)OC4(C(=O)c5ccccc5C4=O)C3C2=O)c1` (stereo unspecified), with 0.83% (inactive). Then `COC(C/C=C/C(=O)[C@@H](C)OCc1ccccc1)OC`, with -1.24% (inactive).

As to `O=C(NNC(=S)NCc1ccccc1)c1ccc(OC(F)F)cc1`, the activation is -1.92% (inactive). Consider `CN(C)Cc1c(O)ccc2occ(C(O)c3ccccc3)c12` (stereo unspecified), for which the activation is 8.71% (inactive). For the molecule `C=CC[C@H](CC(=O)N(CCO)Cc1ccccc1)C(=O)N[C@@H](COC(=O)[C@@H](CC=C)Cc1ccc(F)cc1)Cc1ccccc1`, the activation was -7.46% (inactive). Then `CC[C@]1(C(=O)OC)[C@H]2C(=O)N(C)C(=O)[C@H]2[C@H]2CN(C)C(=NCc3ccccc3)N21`, with 74.5% (active); and `CCOc1ccc(/C=C/C(=O)OCC(=O)c2ccccc2OC)cc1OC`, with -8.54% (inactive); and `CCCCN1C(=O)/C(=C/C=C2/C=Cc3ccccc3N2CC)SC1=S`, with 18.5% (inactive). For `COc1ccc(C(=O)Nc2ccc(C3(C#N)CCCC3)cc2)cc1OC`, the activation is -19.2% (inactive).

In the case of `COc1cc(C(=O)NCc2nnc(SCC(=O)Nc3nc4ccc(C)cc4s3)o2)cc(OC)c1OC`, the activation was 12.4% (inactive). Then `COc1cc(OC)cc(C(=O)Nc2ccc(-c3nc4ccccc4o3)c(O)c2)c1`, with -11.7% (inactive); and `CN(C)c1ccc(/C=C2\NC(=S)N(Cc3ccccc3)C2=O)cc1`, with 56.4% (active). Then `O=C(NC(=S)Nc1cc(C(F)(F)F)ccc1N1CCOCC1)c1ccc(-c2cccc(Cl)c2)o1`, with -2.26% (inactive).

Take `C=CC[C@@H](CC(=O)NCCO)C(=O)N[C@H](C)COC(=O)[C@@H](CC=C)CC(=O)OC(C)(C)C`: the activation was -0.071% (inactive).

Take `Cc1ccc2cccc([N+](=O)[O-])c2n1`: the activation is 4.29% (inactive). Turning to `O=C(CN1CCN(Cc2ccc(F)cc2Cl)C1=O)NCc1cccs1`, the activation is 2.52% (inactive). Then `CCOC(=O)c1cc(NC(=O)c2cccnc2)ccn1`, with 0.906% (inactive); and `COc1cc(/C=N/NC(=O)c2cccnc2)ccc1OC(=O)c1cccc(Br)c1`, with 8.67% (inactive). Then `COc1ccc(CNC(=O)CCC(=O)Nc2nnc(C(C)C)s2)cc1`, with 7.7% (inactive); and `O=c1c2ccccc2nc(/C=C/c2ccc(F)cc2)n1-c1ccccc1O`, with -12.9% (inactive); and `COc1cc(C(=O)N2C(=O)c3cccc(N)c3C2=O)cc(OC)c1OC`, with 75.9% (active). In the case of `CCNC(=O)NC(=O)C(C)OC(=O)C1CCN(S(=O)(=O)c2ccccc2F)CC1` (stereo unspecified), the activation is 5.47% (inactive). Then `Cc1ccc(Sc2ccncc2S(N)(=O)=O)cc1`, with 4.01% (inactive); and `COc1cc(N=Cc2c(O)c3ccccc3oc2=O)c(OC)cc1Cl`, with 221% (active). `O=C(Nc1ccc2oc(-c3ccccc3F)nc2c1)c1ccco1`: the activation is 1.3% (inactive). For `COc1ccc(Cn2c(O)c(/C=C3/C=CC=N3)c(=O)[nH]c2=O)cc1`, the activation is 79.2% (active). Consider `Cc1nc(Nc2ccc(S(=O)(=O)N3CCCC3)cc2)c2nnn(Cc3ccccc3)c2n1`, for which the activation was 12.1% (inactive). On to `C=CCn1c(-c2ccc(Cl)cc2)ccc(C#N)c1=O`, for which the activation is 2.85% (inactive). Turning to `CCOCCN(C=O)c1cccc(OC)c1`, the activation is 4.02% (inactive).

For the molecule `COCCCNC(=O)c1c(F)c(F)c(F)c(F)c1F`, the activation was 5.56% (inactive). `O=C(NCC12CC3CC(C1)CC(CNC(=O)N1CCCC1)(C3)C2)N1CCCC1`: the activation is -3.78% (inactive). Then `COCCNC(=O)C(c1ccc(O)cc1)N(C(=O)CCC(=O)Nc1nccs1)c1ccc(C)cc1` (stereo unspecified), with 8.66% (inactive).
